“And” between values parts separate entries of the source, which are not always exact repeats. Equal entries are not always repeated. Results filed as inconclusive are left out. The source holds several records for some structures; these can differ, active in one and inactive in another. The source made the active and inactive calls. How the source made its calls: active means hit-call score of the fitted dose curve at least 0.9, where 1 is the maximum; inconclusive means response in the unintended direction; inactive means score below 0.9.
Legend:
[1] = ATG_XTT_Cytotoxicity: Cytotoxicity Assessment in the Attagene TRANS-FACTORIAL HepG2 Assay (AID 2283584);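 on AC50: cells exposed to compound for 24 h before reading; active means loss of viability signal versus DMSO baseline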
How it was run: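 HepG2 human liver cells, transiently transfected with multiple GAL4-UAS reporter units, were dosed and read at 24 h by XTT as cell number. Loss of signal was fitted relative to DMSO negative control baseline.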

[2] = TOX21_p53_BLA_p2_viability: Viability Assessment in the Tox21 HCT-116 p53 Agonism Beta-lactamase Assay, Phase 2 (AID 2283591);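 further: compound exposure lasted 16 h at 37 °C; actives lower the ATP signal meaning cytotoxicity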
How it was run: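 HCT-116 p53-bla cells (4000/well) rested 5 h at 37C, then received compounds in DMSO (217-fold dilution) for 16 h at 37C, 5% CO2. After the CCF4 read, CellTiter-Glo was added; ATP luminescence was read after 30 min at room temperature.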

[3] = target: Cellular tumor antigen p53 (Homo sapiens) (UniProt P04637); assay: TOX21_p53_BLA_p2_ratio: Tox21 HCT-116 p53 Agonism Beta-lactamase Assay, Ratio, Phase 2 (AID 2283592)
Chain of Cellular tumor antigen p53 (Homo sapiens) (P04637 whole entry, looked up): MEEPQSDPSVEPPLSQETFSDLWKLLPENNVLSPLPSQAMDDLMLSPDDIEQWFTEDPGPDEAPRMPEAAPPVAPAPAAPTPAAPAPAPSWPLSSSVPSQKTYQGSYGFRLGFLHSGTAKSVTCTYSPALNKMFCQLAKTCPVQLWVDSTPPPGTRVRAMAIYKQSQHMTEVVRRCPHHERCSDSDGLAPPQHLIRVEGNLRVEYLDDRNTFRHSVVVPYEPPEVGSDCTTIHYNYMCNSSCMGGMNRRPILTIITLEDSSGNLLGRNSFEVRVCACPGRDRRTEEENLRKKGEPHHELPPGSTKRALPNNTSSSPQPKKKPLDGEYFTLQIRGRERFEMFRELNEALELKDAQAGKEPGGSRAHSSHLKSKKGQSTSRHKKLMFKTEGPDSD
How it was run: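 HCT116 cells carrying a p53-responsive beta-lactamase reporter were plated, incubated 5 h at 37C, then dosed with compounds in DMSO (217-fold dilution) for 16 h. CCF4-AM substrate was added for 2 h at room temperature; the 460/530 nm emission ratio gave gain-of-signal activity relative to DMSO.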

[4] = TOX21_p53_BLA_p3_viability: Viability Assessment in the Tox21 HCT-116 p53 Agonism Beta-lactamase Assay, Phase 3 (AID 2283593);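 further: cells exposed to compound for 16 h before reading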
How it was run: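 HCT-116 cells (4000/well) rested 5 h at 37C, then got DMSO compounds by pin tool (217-fold dilution) for 16 h at 37C, 5% CO2. After the bla read, CellTiter-Glo was added and luminescence read at 30 min, room temperature.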

[5] = target: Cellular tumor antigen p53 (Homo sapiens) (UniProt P04637); assay: TOX21_p53_BLA_p3_ratio: Tox21 HCT-116 p53 Agonism Beta-lactamase Assay, Ratio, Phase 3 (AID 2283596)
How it was run: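 HCT116 p53-bla cells (4000/well) given compound in DMSO (217-fold dilution) after 5 h, incubated 16 h at 37C. CCF4-AM substrate 2 h at room temperature; 460/530 nm emission ratio, gain fitted against DMSO.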

[6] = TOX21_p53_BLA_p4_viability: Viability Assessment in the Tox21 HCT-116 p53 Agonism Beta-lactamase Assay, Phase 4 (AID 2283597);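 further: hits lower the luminescence signal meaning cytotoxicity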
How it was run: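 HCT116 p53-bla cells (4000/well) rested 5 h at 37C, then received compounds in DMSO (217-fold dilution) for 16 h at 37C, 5% CO2. CellTiter-Glo was added after the CCF4-AM read, and luminescence was read after 30 min at room temperature.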

[7] = target: Cellular tumor antigen p53 (Homo sapiens) (UniProt P04637); assay: TOX21_p53_BLA_p5_ratio: Tox21 HCT-116 p53 Agonism Beta-lactamase Assay, Ratio, Phase 5 (AID 2283599)
How it was run: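 HCT-116 cells carrying a p53-inducible beta-lactamase reporter were seeded at 4000 cells/well and dosed after 5 h with compound in DMSO (217-fold dilution). After 16 h at 37C, CCF4-AM substrate was added for 2 h, and the 460/530 nm emission ratio was scored as gain-of-signal versus DMSO.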

[8] = TOX21_p53_BLA_p5_viability: Viability Assessment in the Tox21 HCT-116 p53 Agonism Beta-lactamase Assay, Phase 5 (AID 2283600)
How it was run: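 Cells were plated at 4000/well, rested 5 h at 37C, then given compounds in DMSO (217-fold dilution) for 16 h at 37C, 5% CO2. Following the CCF4-AM beta-lactamase read, CellTiter-Glo was added and luminescence was read after 30 min at room temperature.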

[9] = target: Cellular tumor antigen p53 (Homo sapiens) (UniProt P04637); assay: TOX21_p53_BLA_p4_ratio: Tox21 HCT-116 p53 Agonism Beta-lactamase Assay, Ratio, Phase 4 (AID 2283601)
How it was run: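 HCT116 cells carrying an inducible beta-lactamase reporter were plated at 4000 cells/well, rested 5 h, then exposed to compounds in DMSO (217-fold dilution) for 16 h at 37C. CCF4-AM substrate was loaded 2 h at room temperature; 460/530 nm emission ratio scored gain-of-signal versus DMSO.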

[10] = Tanguay_ZF_120hpf_MORT_legacy: (Legacy) Oregon State University Tanguay Lab 120 Hour Post-fertilization zebrafish Assay for Mortality (AID 2283633);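 on AC50: fitted as increase in binary mortality versus DMSO negative control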
How it was run: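 Dechorionated Tropical 5D wild-type zebrafish embryos, one per well from 6 hpf, were statically exposed at 28C in the dark until 120 hpf (0.64% DMSO final). Mortality was scored as present/absent by brightfield microscopy, fitted positively versus DMSO.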

[11] = Tanguay_ZF_120hpf_YSE_legacy: (Legacy) Oregon State University Tanguay Lab 120 Hour Post-fertilization zebrafish Assay for Yolk Sac Edema (AID 2283634);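 on AC50: actives raise the incidence of yolk sac edema above the DMSO baseline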
How it was run: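 Tropical 5D wild-type embryos, dechorionated with pronase at 4 hpf, were exposed singly from 6 hpf to 120 hpf under static, sealed, dark conditions at 28C with 0.64% DMSO final. Yolk sac edema was scored present/absent by brightfield microscopy.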

[12] = Tanguay_ZF_120hpf_AXIS_legacy: (Legacy) Oregon State University Tanguay Lab 120 Hour Post-fertilization zebrafish Assay for Body Axis Malformation (AID 2283635);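 on AC50: potency for an increased fraction of larvae scored with body axis malformation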
How it was run: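 Tropical 5D wild-type zebrafish embryos, dechorionated with pronase at 4 hpf, were placed singly in wells at 6 hpf and exposed statically to test chemical (0.64% DMSO final) at 28C until 120 hpf, then scored by brightfield for body axis defects.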

[13] = Tanguay_ZF_120hpf_EYE_legacy: (Legacy) Oregon State University Tanguay Lab 120 Hour Post-fertilization zebrafish Assay for Eye Malformation (AID 2283636);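 further: binary presence or absence of eye malformation scored by brightfield in 120 hpf larvae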
How it was run: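 Dechorionated wild-type Tropical 5D zebrafish embryos were exposed statically from 6 hpf, one per well, to 120 hpf at 28C in sealed, foil-covered plates with 0.64% DMSO. Eye malformation was scored present/absent by brightfield microscopy against DMSO controls.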

[14] = Tanguay_ZF_120hpf_SNOU_legacy: (Legacy) Oregon State University Tanguay Lab 120 Hour Post-fertilization zebrafish Assay for Snout Malformation (AID 2283637)
How it was run: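 Tropical 5D wild-type zebrafish embryos, dechorionated with pronase at 4 hpf, were exposed singly from 6 hpf to 120 hpf statically at 28C in 0.64% DMSO. Snout malformation was scored present/absent by brightfield microscopy, fitted against DMSO.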

[15] = Tanguay_ZF_120hpf_JAW_legacy: (Legacy) Oregon State University Tanguay Lab 120 Hour Post-fertilization zebrafish Assay for Jaw Malformation (AID 2283638);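 on AC50: active means more embryos with jaw malformation than DMSO controls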
How it was run: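 Tropical 5D wild-type embryos, dechorionated with pronase at 4 hpf, were placed singly per well at 6 hpf and statically exposed at 28C until 120 hpf (0.64% DMSO final). Jaw malformation scored as present/absent by brightfield microscopy at 120 hpf, analyzed relative to DMSO.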

[16] = Tanguay_ZF_120hpf_OTIC_legacy: (Legacy) Oregon State University Tanguay Lab 120 Hour Post-fertilization zebrafish Assay for Otic Vesicle Malformation (AID 2283639)
How it was run: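 Tropical 5D wild-type zebrafish embryos statically exposed in 0.64% DMSO at 28C until 120 hpf; 5uM trimethyltin chloride as positive control. Otic vesicle malformation scored present/absent by brightfield; dead embryos not scored; gain fitted versus DMSO.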

[17] = Tanguay_ZF_120hpf_PE_legacy: (Legacy) Oregon State University Tanguay Lab 120 Hour Post-fertilization zebrafish Assay for Pericardial Edema (AID 2283640);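 on AC50: potency for increased incidence of pericardial edema versus DMSO baseline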
How it was run: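 Tropical 5D wild-type zebrafish embryos were exposed statically to 120 hpf at 28C, sealed and foil-covered, in 0.64% DMSO final. Pericardial edema was scored present/absent by brightfield microscopy; dead embryos were not scored.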

[18] = Tanguay_ZF_120hpf_BRAI_legacy: (Legacy) Oregon State University Tanguay Lab 120 Hour Post-fertilization zebrafish Assay for Brain Malformation (AID 2283641)
How it was run: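 Tropical 5D wild-type zebrafish embryos were exposed statically in sealed, foil-covered plates at 28C until 120 hpf, with 0.64% (vol/vol) final DMSO. Brain malformation was scored present/absent by brightfield microscopy, relative to DMSO baseline.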

[19] = Tanguay_ZF_120hpf_SOMI_legacy: (Legacy) Oregon State University Tanguay Lab 120 Hour Post-fertilization zebrafish Assay for Somite Malformation (AID 2283647)
How it was run: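 Tropical 5D wild-type zebrafish embryos, dechorionated with pronase at 4 hpf, were placed singly at 6 hpf and statically exposed until 120 hpf at 28C in 0.64% DMSO. Somite malformation was scored present/absent by brightfield microscopy versus DMSO.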

[20] = Tanguay_ZF_120hpf_PFIN_legacy: (Legacy) Oregon State University Tanguay Lab 120 Hour Post-fertilization zebrafish Assay for Pectoral Fin Malformation (AID 2283648);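 further: each larva judged yes or no for fin defect by brightfield with dead larvae skipped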
How it was run: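 Tropical 5D wild-type embryos, dechorionated with pronase at 4 hpf, were placed singly in wells at 6 hpf and statically exposed until 120 hpf at 28C, sealed and dark, with 0.64% (vol/vol) final DMSO; pectoral fin malformation scored present/absent.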

Measured: AC50

Cc1ccc2oc(CN(Cc3ccccc3)C(=O)Nc3c(F)cc(F)cc3F)c(-c3ccc(Cl)cc3)c2c1
not listed: [20]
inactive: all other assays above

Cc1ccc(C(C)C)cc1
not listed: [13] | [17]
inactive: all other assays above

Cc1cccc2ccccc12
not listed: [14]
inactive: all other assays above

O=C1O[C@H]([C@@H](O)CO)C(O)=C1O
not listed: [11] | [15] | [16] | [17]
inactive: all other assays above

CN1C(=O)N(c2ccccc2Br)Cc2cnc(Nc3ccc4c(c3)OCC(CO)O4)nc21 (configuration not stated)
active: [2] 70.4 µM | [3] 4.26 µM | [5] 13.8 µM | [6] 46.1 µM | [7] 13.6 µM | [9] 14.2 µM | [11] 3.4 µM | [12] 2.03 µM | [13] 3.44 µM | [14] 2.27 µM | [15] 0.972 µM | [17] 2.66 µM
inactive: [1] | [4] | [8] | [10] | [16] | [18] | [19] | [20]

CCCCCCCCCCCO
not listed: [9] | [19]
inactive: all other assays above

Clc1ccccc1C(c1ccccc1)(c1ccccc1)n1ccnc1
inactive: [2] | [4] | [5] | [7] | [8] | [10] | [13] | [14] | [16] | [20]
active: [1] 24.2 µM | [2] 58.2 µM | [3] 64.8 µM and 19 µM | [4] 81.9 µM | [5] 74.1 µM | [6] 34.5 µM and 15.3 µM | [7] 86.2 µM | [8] 85.1 µM | [9] 60.2 µM and 16.6 µM | [11] 14.6 µM | [12] 14.8 µM | [15] 1.2 µM | [17] 24.8 µM | [18] 87.3 µM | [19] 61.3 µM

CC(C)(C)c1csc(-c2cc3cc(OCc4ccccc4CC(=O)O)ccc3o2)n1
active: [2] 25.5 µM | [3] 36.2 µM | [4] 46.1 µM | [5] 27.9 µM | [6] 46.1 µM | [7] 47 µM | [9] 49.9 µM | [10] 25.9 µM
not listed: [14]
inactive: all other assays above

CC(C)(c1cc(Br)c(O)c(Br)c1)c1cc(Br)c(O)c(Br)c1
active: [2] 35.7 µM and 46 µM | [3] 54.6 µM and 64.2 µM and 60.5 µM | [4] 55.7 µM and 52.9 µM and 46 µM | [5] 50.4 µM and 63.7 µM and 58.5 µM | [6] 34.3 µM and 46 µM | [7] 67.7 µM and 76.3 µM and 65.8 µM | [8] 44 µM and 57 µM and 63.6 µM | [9] 58.8 µM and 71.4 µM and 63.2 µM | [10] 4.89 µM
not listed: [19] | [20]
inactive: all other assays above
